DT40 TDP1 CPT: growth inhibition of DT40 Tdp1-/-;hTDP1 cells with camptothecin (screen for TDP1 inhibitors); Potency, µM (series often up to 46.2 µM), for inactives: at the highest dose activity change, negative = growth inhibition, actives largely listed as inhibitors; chicken DT40 Tdp1-/-;hTDP1 cells + 20 nM CPT, ATP luminescence, 48 h; 420,000 tested, 12% active; also: potency is read from the fitted curve at half-maximal effect; % is scaled to controls: 0 for no effect and ±100 for the full control effect; nearly all actives have a fitted effect of over 55% in size
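Cell growth measured by CellTiter-Glo luminescence after a minimum 48 h, 37 C compound exposure with 20 nM CPT in Tdp1-knockout DT40 cells stably expressing hTDP1, seeded 400/well; qHTS titration format.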
ASM inhibitor: inhibitors of human secretory acid sphingomyelinase; P17405; placental ASM, HMU-PC fluorogenic substrate, 60 min; Potency, µM (doses to about 57.5 µM), without a hit: at the top dose activity change, negative = inhibition, usual class: inhibitors; 340,000 tested, 0.006% active; AID 504937; also: potency is read from the fitted curve at half-maximal effect
Target sequence (P17405 47-631 limits assumed): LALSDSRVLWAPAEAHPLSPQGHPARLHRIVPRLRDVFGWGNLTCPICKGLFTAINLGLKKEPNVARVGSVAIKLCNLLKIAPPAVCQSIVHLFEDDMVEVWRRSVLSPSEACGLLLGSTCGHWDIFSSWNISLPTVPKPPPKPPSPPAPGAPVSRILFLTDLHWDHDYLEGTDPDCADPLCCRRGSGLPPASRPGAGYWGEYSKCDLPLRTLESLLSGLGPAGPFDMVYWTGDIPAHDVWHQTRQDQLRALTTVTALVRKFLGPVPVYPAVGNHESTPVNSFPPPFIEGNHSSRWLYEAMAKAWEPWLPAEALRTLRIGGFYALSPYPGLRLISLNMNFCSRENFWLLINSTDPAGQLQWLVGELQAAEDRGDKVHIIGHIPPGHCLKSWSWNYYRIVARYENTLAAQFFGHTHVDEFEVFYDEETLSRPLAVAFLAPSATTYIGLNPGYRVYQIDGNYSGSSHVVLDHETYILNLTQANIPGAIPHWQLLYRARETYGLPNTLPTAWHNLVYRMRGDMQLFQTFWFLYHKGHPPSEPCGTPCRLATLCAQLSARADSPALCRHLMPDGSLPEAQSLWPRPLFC
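Fluorescence read-out (Ex 386 nm, Em 447 nm) after stopping the reaction at pH 10. Enzyme: ASM from human placenta; substrate HMU-PC0, 9 uM final; 60 min, 37 °C. Compound preincubation 10 min, ambient temperature.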
HepG2 tox: kills HepG2 cells in TGF-b inhibitor counter-screen. Potency, µM (titrated, usually from 46.1 µM), for the others: top-dose activity change, negative = cytotoxicity, usual class: cytotoxic. AID 588856. HepG2 CAGA-GFP viability, ATP luminescence, 18 h. 410,000 tested, 0.76% active; also: potency is read from the fitted curve at half-maximal effect
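HepG2 CAGA-GFP cells (1000/well, DMEM with 1% FBS) received compound, then TGF-beta at 500 pg/mL final, and were incubated 18 hours at 37 degrees C. Viability was read by CellTiter-Glo luminescence. Media-only wells were set as complete cell-killing and DMSO as no toxicity.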
IL1B secr inh: inhibitors of inflammasome signaling (IL-1 beta secretion). 360,000 tested, 4.7% active. THP-1 LPS/ATP IL-1B secretion, AlphaLISA, 16 h; active compounds read low. activity change, % at 57.5 µM; in the data active = activity change below about -50%; inconclusive = mostly about -30% to -49%; also: % is scaled to controls: 0 for no effect and ±100 for the full control effect
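Secreted IL-1B measured by AlphaLISA bead assay after 16 h compound exposure of THP-1 cells; compounds (final up to 57.5 uM) added 1 h before LPS (250 ng/mL) and ATP (1.25 mM) stimulation; lower signal means less secretion.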
TGFb inhibitor: inhibitors of TGF-b signaling; HepG2 CAGA-GFP TGF-b/SMAD3 reporter, GFP fluorescence, 18 h; TGF-beta stimulated, 500 pg/mL final; Potency, µM (top dose mostly 46.1 µM), inactives show at the highest dose activity, negative = inhibition, hits mostly inhibitors; 410,000 tested, 1.2% active; AID 588855; also: potency is read from the fitted curve at half-maximal effect; % is scaled to controls: 0 for no effect and ±100 for the full control effect; nearly all actives have a fitted effect of over 65% in size
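TGF-beta reporter screen: HEPG2 CAGA-GFP, 1% FBS, 500 pg/mL TGF-beta final, 18 h; per-cell GFP summed per well; curves fitted and categorized by class.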
DT40 TDP1 no CPT: qHTS for Inhibitors of human tyrosyl-DNA phosphodiesterase 1 (TDP1): qHTS in cells in absence of CPT | DT40 Tdp1-/- hTDP1 cells, no CPT, ATP luminescence, 48 h | Potency, µM (titrated, usually from 46.2 µM), for inactives: at the top dose activity change, negative = growth inhibition, actives largely listed as inhibitors | 420,000 tested, 15% active | AID 686978, 2013; also: potency is read from the fitted curve at half-maximal effect; % is scaled to controls: 0 for no effect and ±100 for the full control effect; nearly all actives have a fitted effect of over 55% in size
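Growth kinetics read by CellTiter-Glo luminescence after ≥48 hr at 37 °C. Cells: DT40 Tdp1-/- stably carrying human TDP1, 400 per well, compound exposure in the absence of CPT (DMSO vehicle).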
* hit, by the source's call; ? = inconclusive; . = no result given. Hits are enriched below; roughly 19% of the tested compounds scored in any of these assays. Unless noted, calls follow the shape of the dose curve; as a rule, active = well fitted curve in the direction sought with a large enough effect; inconclusive = small, poorly fitted or top-dose-only effect, or another doubt; inactive = no such curve, though single readings can be large; an effect the other way counts as inactive or inconclusive.

SMILES | DT40 TDP1 CPT | ASM inhibitor | HepG2 tox | IL1B secr inh | TGFb inhibitor | DT40 TDP1 no CPT
Cc1cc(Cl)c(OCCOCCN2CCNCC2)c(Cl)c1 | ? | -0.1% | -21.9% | -22.7 | -19.1% | 11.6µM*
O=C(COC(=O)/C=C/c1ccc(Cl)cc1)Nc1cccc(S(=O)(=O)NC2=NCCCCC2)c1 | ? | -12.8% | 6.9% | -9.1 | 3.4% | -30.1%
COCCNCCCOc1ccc(Br)cc1Cl | ? | 1.6% | -27.2% | ? | 7.6% | ?
COc1ccc(NC(=O)Cc2c(C(=O)O)[nH]c3ccccc23)cc1OC | 2.4% | . | 1.0% | . | 11.4% | -0.6%
CC1Cc2ccccc2N1C(=O)CO/N=C/c1ccccc1OC(F)F (stereo not given) | ? | -1.2% | -4.1% | -29.1 | -19.4% | 20.6µM*
O=C(Cn1c(=O)n(-c2ccccc2)c(=O)c2c3c(sc21)CCCC3)Nc1cccc(F)c1 | ? | . | 0.3% | . | -5.4% | -26.4%
Clc1cc(Sc2ccc(Br)cc2)nnc1-c1ccccc1 | ? | ? | -4.3% | -19.0 | 1.3% | 29.1µM*
COc1ccc(N=C2SCC(c3ccc([N+](=O)[O-])cc3)=NN2CCO)cc1 | -12.1% | -24.4% | -27.7% | . | ? | ?
Cc1ccc(-c2cc3nc(-c4ccccc4)cc(N4CCC5(CC4)OCCO5)n3n2)cc1 | 16.4µM* | 381.7% | -4.9% | 0.0 | ? | 18.4µM*
Oc1c(C(Nc2ccccn2)c2ccccc2F)ccc2cccnc12 (stereo not given) | ? | . | -1.3% | . | 1.41µM* | 16.4µM*
Cc1cc(C)cc(NS(=O)(=O)c2c(C(=O)N3CCCCCC3)c(C)n(C)c2C)c1 | ? | 4.3% | 2.4% | -16.4 | 22.2% | ?
Cc1ccc(C)c(NC(=S)N2CCC(NC(=O)c3cccc(F)c3)CC2)c1 | 10.2% | 1.2% | -3.3% | 4.8 | 8.6% | -5.4%
CCOC(=O)CCc1c(C)nc2c(c(C)nn2-c2ccc(C)cc2)c1C | -26.0% | -0.3% | -2.4% | 18.8 | 4.4% | -29.1%
COc1cccc(-c2cc3nc(NCCN4CCCC4)n(C)c(=O)c3s2)c1 | ? | . | -16.8% | ? | 27.3% | 23.1µM*
CN(C(=O)c1ccc2c(c1)N(Cc1ccccc1F)C(=O)c1ccccc1S2)C1CCCCC1 | ? | . | -11.7% | . | -24.3% | 23.1µM*
CN(C)CCNc1ncnc2c1ncn2[C@H]1CN(Cc2ccc(Cl)cc2)C[C@@H](CO)O1 | ? | . | -26.6% | 12.6 | 27.0% | -24.9%
COc1ccc(C(=O)NCCS(=O)(=O)N2CCC3(CC2)OCCO3)cc1 | -0.5% | 6.8% | 18.4% | 38.7 | 7.8% | -1.6%
Cc1ccc2c(c1)c1c3n2CCN(CC(N)=O)C3CCC1 (stereo not given) | ? | -0.7% | -11.2% | -1.7 | -18.7% | ?
CCCCC/S(CC1CC1(Cl)Cl)=N\S(=O)(=O)c1ccc(C)cc1 (stereo not given) | -3.3% | 0.1% | 0.3% | -4.6 | 8.4% | ?
O=C(Nc1nnc(Cc2ccccc2)s1)c1ccco1 | -6.9% | 1.8% | -13.7% | 0.8 | -12.0% | -5.9%
CCOc1ccc(S(=O)(=O)N(CCO)CCO)cc1-c1nc2c(C(C)(C)C)nn(C)c2c(=O)[nH]1 | ? | 2.5% | 4.6% | ? | 6.9% | 18.4µM*
CCOc1ccc(NS(=O)(=O)c2ccc(C(=O)N(C)Cc3cccc(OC)c3OC)cc2)cc1 | 14.6µM* | -4.3% | -17.9% | -0.5 | -4.0% | 14.6µM*
CCOc1ccc(Nc2nc(NCC3CCCO3)c3ccccc3n2)cc1 (stereo not given) | 25.9µM* | -17.6% | -51.3% | -98.3* | 11.2µM* | 2.91µM*
C/C(CC(C)(C)C1CCCCC1)=N\NC(N)=S | 4.11µM* | -1.1% | 11.2µM* | -101.6* | 6.31µM* | 3.26µM*
Cc1ccc(CNc2nc(-c3ccco3)nn2S(C)(=O)=O)cc1 | 6.1% | . | -7.6% | . | -4.7% | -5.8%
SMILES | DT40 TDP1 CPT | ASM inhibitor | HepG2 tox | IL1B secr inh | TGFb inhibitor | DT40 TDP1 no CPT
CC(C)(C)S(=O)N1Cc2cc(C(=O)N3CCc4ccccc4C3)nc(-c3cccc(-c4cccnc4)c3)c2[C@@H]1CCO (stereo not given in full) | ? | . | -4.9% | -19.8 | 2.8% | 20.6µM*
CCOC(=O)c1ccc(NC(=O)CCc2c(C)nc3c(c(C)nn3-c3ccccc3)c2C)cc1 | 16.4µM* | . | 8.7% | . | 2.2% | 10.3µM*
COC(=O)c1nn(-c2ccccc2)nc1-c1nn(-c2ccccc2)nc1C(=O)OC | ? | -2.3% | -15.5% | -8.4 | 0.0% | 16.4µM*
CC(C)CN1CC[C@@]2(CCCN(C(=O)c3cnccn3)C2)C1 | 6.1% | . | . | . | . | -3.3%
O=C(COC(=O)COc1ccc2c(c1)CCC2)Nc1ccccc1C(F)(F)F | ? | 0.9% | -0.7% | 13.2 | -0.6% | -0.3%
Cc1ccc2c(CNCCc3ccco3)c(C(=O)O)n(Cc3ccc(F)cc3)c2c1 | 20.6µM* | . | -17.9% | . | ? | 25.9µM*
Cc1cc(C)n(CCCC(=O)O)n1 | 2.6% | 1.7% | -15.1% | -67.2* | 14.4% | -3.5%
Cc1ccc(C)c(N(C)C(=O)c2cc3c(s2)-c2ccccc2OC3)c1 | . | . | -32.8% | . | ? | .
Cc1nc2cc(NC(=O)Nc3ccc(Br)cc3)ccc2o1 | ? | 8.0% | 0.7% | 0.0 | -14.6% | 23.1µM*
CC1(C)Cc2nc3sc4c(SCC(=O)O)ncnc4c3cc2CO1 | -1.8% | 7.4% | -12.1% | -7.5 | -19.2% | ?
O=c1[nH]cc(N2CCCCCC2)c(=O)[nH]1 | 23.9% | 3.7% | -40.9% | 2.2 | 0.0% | -15.5%
C[C@H](CO)N1C[C@H](C)[C@@H](CN(C)Cc2ccc3c(c2)OCCN3C)OCc2cnnn2CCCC1=O | ? | . | -0.7% | 14.5 | -1.9% | -3.7%
COc1cccc(CNC(=O)c2ccc(NC(=O)N3CC(C)Sc4ccccc43)cc2)c1 (stereo not given) | 18.4µM* | . | 0.0% | . | ? | 14.6µM*
Cc1ccc(SCC(=O)Nc2ccc(C(=O)Nc3ccc(O)cc3)cc2)cc1 | -5.2% | -1.4% | 9.4% | -8.3 | 3.6% | 3.9%
CCOc1ccc(NS(=O)(=O)c2ccc(C(=O)N(C)CC(=O)Nc3ccc(C)cc3)cc2)cc1 | ? | -10.9% | -18.1% | ? | ? | 16.4µM*
Cc1c(Cl)cccc1NC(=O)Cn1c(=O)n(Cc2ccco2)c(=O)c2sc3ccccc3c21 | ? | . | 1.5% | . | -11.5% | ?
